In article PMC9838217, “Structure of SALL4 zinc finger domain reveals link between AT-rich DNA binding and Okihiro syndrome”:
Residue numbers refer to the chain shown, from its start.

Experiments:
[1] = molecular target: T1, SALL4 ZFC4 R900W (HT-SELEX) (Mus musculus, UniProt Q8BX22 870-940, R900W); assay: HT-SELEX; high values mean tight binding; conditions: protein: recombinant; vector His6-GST; dsDNA, one strand shown
T1 sequence: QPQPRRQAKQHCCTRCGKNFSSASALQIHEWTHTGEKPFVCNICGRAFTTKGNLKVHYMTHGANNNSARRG
Summary of the method: (§1)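 Up to 6 cycles of selection were run in triplicate. In each, purified recombinant mouse SALL4 zinc finger cluster 4 (residues 870–940, 1 µg) was incubated with library DNA (1.5 µg first cycle, 200 ng later) in 100 µl of 10 mM Tris–HCl pH 7.5, 50 mM NaCl, poly(dI-dC), DTT for 10 min at room temperature, then complexes were captured on Ni2+ beads, washed and PCR-amplified; final pools were MiSeq-sequenced and scanned for 6-mers. Binding signal is each canonical k-mer's read fraction as fold change versus the initial random library.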

[2] = molecular target: T2, SALL4 ZFC4 G921D (HT-SELEX) (Mus musculus, UniProt Q8BX22 870-940, G921D); assay: HT-SELEX; high values mean tight binding; conditions: protein: recombinant; vector His6-GST; dsDNA, one strand shown
T2 sequence: T1 sequence with W31R, G52D
Summary of the method: as §1

| Sequence | binding signal [1] [fold-change vs cycle 0] | binding signal [2] [fold-change vs cycle 0] |
| --- | --- | --- |
| CTGCAC | 0.345 ± 0.044 | 0.47 ± 0.0692 |
| GCGACA | 0.186 ± 0.0276 | 0.338 ± 0.0565 |
| GCAGGC | 0.124 ± 0.00995 | 0.24 ± 0.0592 |
| CCGCTC | 0.151 ± 0.0178 | 0.273 ± 0.0659 |
| CCGCCC | 0.0662 ± 0.0114 | 0.164 ± 0.0742 |
| CGCAAG | 0.289 ± 0.0102 | 0.411 ± 0.0549 |
| GCCACA | 0.251 ± 0.0128 | 0.391 ± 0.0588 |
| CCGACC | 0.172 ± 0.00253 | 0.309 ± 0.075 |
| CGCAGC | 0.0883 ± 0.014 | 0.191 ± 0.0678 |
| CGTGCA | 0.286 ± 0.00377 | 0.417 ± 0.0517 |
| AGCGAC | 0.253 ± 0.0224 | 0.41 ± 0.0789 |
| CGACAC | 0.316 ± 0.0105 | 0.48 ± 0.0742 |
| ACTGCC | 0.333 ± 0.0151 | 0.469 ± 0.0726 |
| GCCTCA | 0.364 ± 0.0186 | 0.513 ± 0.0755 |
| GAGGCC | 0.158 ± 0.00288 | 0.286 ± 0.0765 |
| AAGCGG | 0.29 ± 0.026 | 0.396 ± 0.0731 |
| GACCCC | 0.276 ± 0.00974 | 0.391 ± 0.051 |
| CGGTCC | 0.209 ± 0.0179 | 0.324 ± 0.081 |
| TCGGCA | 0.208 ± 0.0109 | 0.351 ± 0.0637 |
| CCCCGG | 0.118 ± 0.0064 | 0.224 ± 0.0627 |

| Sequence | binding signal [1] [fold-change vs cycle 0] | binding signal [2] [fold-change vs cycle 0] |
| --- | --- | --- |
| CGCTTC | 0.316 ± 0.00396 | 0.452 ± 0.0563 |
| ATGCGG | 0.275 ± 0.0176 | 0.409 ± 0.0549 |
| CGACAG | 0.332 ± 0.0161 | 0.469 ± 0.0472 |
| GGCGCC | 0.0274 ± 0.00854 | 0.102 ± 0.0477 |
| ACGAGC | 0.322 ± 0.019 | 0.459 ± 0.061 |
| CAGCCC | 0.16 ± 0.0179 | 0.287 ± 0.0742 |
| CGAGCA | 0.299 ± 0.00719 | 0.447 ± 0.0658 |
| GAGCCA | 0.301 ± 0.00918 | 0.466 ± 0.0659 |
| AGCGGG | 0.168 ± 0.0263 | 0.277 ± 0.0671 |
| AGAGCC | 0.335 ± 0.0199 | 0.505 ± 0.0782 |
| GCCGAA | 0.189 ± 0.0081 | 0.319 ± 0.0704 |
| GCCAGA | 0.289 ± 0.0233 | 0.414 ± 0.0657 |
| CTGGCA | 0.281 ± 0.0156 | 0.413 ± 0.0619 |
| GGCCAA | 0.221 ± 0.00964 | 0.358 ± 0.0813 |
| CCCGAC | 0.183 ± 0.0155 | 0.308 ± 0.0677 |
| ACGACG | 0.31 ± 0.0104 | 0.425 ± 0.0391 |
| CGGGAG | 0.27 ± 0.0161 | 0.381 ± 0.0867 |
| AGGCTG | 0.37 ± 0.0148 | 0.493 ± 0.0564 |
| GAGCGA | 0.326 ± 0.0151 | 0.483 ± 0.0727 |
